# Measured values as given in the supplement of paper PMC11417369.
# The full ranking holds about 25,000 sequences; the median of “ln(normalized median fluorescence intensity)” is about 9.7, and the highest 2% start at about 11. The entries come from a sample that favours the highest values as a whole.
# System: PfAP2-HC AP2 domain (GST-tagged)
# Test: gcPBM binding intensity (ln(normalized median fluorescence intensity)); higher = stronger DNA binding
# Summary of the method: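 Binding intensity is defined as the maximum Masliner-normalised natural-log median intensity across replicate spots for either probe orientation. It was measured on an Agilent 4 × 180k array of primer-extended double-stranded 36-bp intergenic genomic probes and negative controls, to which GST-tagged P. falciparum DNA-binding domains made in E. coli were applied for 1 h in 1× PBS with 1% milk, 0.2 mg/ml BSA, 0.5% salmon testes DNA and 0.03% Triton X-100. Detection was by Alexa488 anti-GST antibody and scanning at 488 nm.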
row,Sequence,gcPBM binding intensity (ln)
1,AAAAAAAAAAAAAAAACACACATATATCTATAATAT [CACACA_site6665],9.84
2,TTATATATTTTTATGTGTACTTATATATATATATAT [XGTACX_site6211],9.77
3,CACGCGAACATACATACACACACATATATATATATG [CACACA_site7951],10.1
4,AAAAAAAAAAAACACACACACACATTCAATATAAAA [CACACA_site40],10.4
5,AAATATAAAAAATATACACACATATAAAATCTATAT [CACACA_site7406],9.91
6,AGCACCCACCAACACACACACACACCCACCCACCCA [CACACA_site8011],11.2
7,TATATATCAAGACACACACACATATATTTATTTATA [CACACA_site7733],11.2
8,AAGAATACACCACGCACACACACTTGAGAAAAAATA [CACACA_site3828],11.2
9,ATATGTCACTTGTATACACACATATAGATTTCAATC [CACACA_site7519],9.94
10,TATATATGTATCAAGTGTACAGTTTTAAAAAAAAAA [XGTACX_site6011],9.67
11,AAAAAAATAAATAAGACACACACAAAAAAAAAAAAA [CACACA_site8404],11
12,AGTATACACAAACACACACACACAAAAAAAAAAAAA [CACACA_site8036],10.7
13,AAACAACATGGACACGCACACACAAAAAAAGCATGC [CACACA_site73],10.7
14,ATTTACATAAATTGCATATATCGATGTAAATAAATA [CACACA_negctrl_site1150],9.5
15,AAACATAAGAGACACACACACATATATAAATAAATA [CACACA_site7674],10.5
16,AAGGATATAACATACACACACACACCGATATATATA [CACACA_site6136],10.6
17,AAAAAAAAAAAAAACACACACATACAGACAAAAATG [CACACA_site83],11.5
18,TATAATAATACTTATTGTACGATTAGCTTAATTCGT [XGTACX_site15],9.51
19,ATATAATTATAAAATAAACACACATATATATTTATA [CACACA_site8039],9.91
20,TAAACACCCATATAAACACACATATAAACACCCATA [CACACA_site5382],10.3
21,TTTGTTTGTAAAATGTTGCACTTTCTTTTGCTGATA,9.66
22,TTATGATGGTCTTTATAAGGGCACATTAAATTCGGC [TGCATGCA_negctrl_site166],9.35
23,CACAGACACGGACACACACACACAAAAAAAAAAAGA [CACACA_site4436],11.3

row,Sequence,gcPBM binding intensity (ln)
1,TTAGGACAAAAAAAAATAAAAATAAAATAAAATAAT [CACACA_negctrl_site1613],9.61
2,TCATAGTATGGACACACACACACACCCATATATATA [CACACA_site5033],11.2
3,ACTCATAAAAATAGATGTACTTTAATAATTTGATTT [XGTACX_site8763],9.48
4,ATATTTTTTTATAAATGTACAAAAATAATATTGCAT [XGTACX_site7399],9.48
5,AAAAATGAATTATTTTGTACATATATATATATATAT [XGTACX_site3410],9.74
6,CATATATAACAATTCTCACACATAAAAAAAAAAAAT [CACACA_site4564],9.76
7,TAATAAACTTAAAAATGTACATATATTTATTATTAC [XGTACX_site4321],9.61
8,TTGGGGTATCTTCCTATGCACACTTGTTATGTACTA [CACACA_site831],9.85
9,TTTTATCATATTTATTGTACACATAATATACATATC [XGTACX_site1145],9.99
10,AAGAAAAAAAAAATTACACACTGCGCAGATACACAA [CACACA_site1289],9.86
11,AAGAAAATTAACCCATGTACTTATGTAGATAGCAAG [XGTACX_site1049],9.87
12,AAAACACGCGGACACACACACACACCCACCCATATA [CACACA_site8688],11.6
13,GTTTCAAAATTAAACACACACAAAAAAAAAAAAAAA [CACACA_site2680],9.72
14,GTTATATAAAAATATTGTACATTCTATATAAAGTCA [XGTACX_site4418],9.47
15,ATAATTAACAAATACACACACACACCCCCACAAAAA [CACACA_site518],10.9
16,ATCAAGCACGAACACACACACACACGCACGCCCACA [CACACA_site6308],11.4
17,ATAATATAACAATACGCACACGTATACAAAAAAAAA [CACACA_site5703],9.99
18,CATACATACAGACACACACACATATTTATATTTATA [CACACA_site6172],11.3
19,ATAAGCATCTTTTGTGTGCACATAACAAAAAAAAAA,9.85
20,GTCATATTAATATGTACACACATATTTATATTTATA [CACACA_site6798],9.83
21,ATATATATATATATAACACACGCAAAAAAATTAAAT [CACACA_site8395],10.1
22,TATATATATATATGTAGTACTCAATATTGTAGATTA [XGTACX_site3856],9.64
23,ATGTTATAATTTAGTGTGCACATATTAAGAGGAACA,10.1

row,Sequence,gcPBM binding intensity (ln)
1,TATATTCTTTTAAACAGTACACACACACATATATAT [XGTACX_site1701],11.1
2,AAGATAACAAGTAATCAATCTAATTATTAATTATAT [CACACA_negctrl_site1713],9.52
3,TACATACATACATACACACACACATATATATACATA [CACACA_site853],11
4,AAAACAAATTAAAATCGTACAATTATAATGTTAATG [XGTACX_site180],9.7
5,CTAGCAAATACATACACACACACACCGATACATATA [CACACA_site9164],10.7
6,AAAAAATCACGACACACACACACACTAAAAAAAAAA [CACACA_site6792],11.3
7,AAAATATATTAAGGCACACACATACATATTTATATA [CACACA_site7707],10.2
8,CACAAACAAAAACACACACACACACCCACAAAAATG [CACACA_site2429],11
9,ATTAATAAATAAATGACACACACACCCACAAAAAAA [CACACA_site8839],11.3
10,ATATTGTAAGTAAAATGTAATAAATATAATAAAATA [CACACA_negctrl_site697],9.76
11,GGAATAACCAGACACACACACACATATAAATATGTA [CACACA_site7632],11.2
12,TTTCGTCATTTTGTTTTTAATTCTACAATTTAGTTA [XGTACX_negctrl_site286],9.66
13,TAATATCATTTATGGGGTACCTCCTATTCTTATTTA [XGTACX_site1839],9.64
14,CATATACACCAACACACACACACACCCACAAAAAAA [CACACA_site496],11.3
15,CAAATACAGAAACACACACACATATACATATATATA [CACACA_site3498],10.4
16,TACTTACCAAAATACACACACACACTAGATATATAA [CACACA_site5096],11.3
17,GAAATAGAGAGACACACACACATATATTTATGTATT [CACACA_site7794],10.4
18,AAAAAAATTTCACATTGTACTTTAATAATATACTAC [XGTACX_site7264],9.64
19,CAATCATGGTTTTACACACACATGCATGTGAAAATT [CACACA_site4870],9.8
20,CACAGATAAATTAACACACACACACCCATATATATA [CACACA_site3960],10.5
21,AACATATACACGAACACACACACATATAAATAAATA [CACACA_site6380],10.4
22,TTCTTTTCTTCTACATGTACAAATATTATATATATA [XGTACX_site2996],9.97
23,TTTTACCTAAATATCACACATATTTAAATATATATA [CACACA_site5597],9.57

row,Sequence,gcPBM binding intensity (ln)
1,AAAAAGAAAAAAAACACACACAAATATAAATAAATA [CACACA_site1183],10.2
2,CACAGACACGGACACACACACACACCCACATATATA [CACACA_site4355],11.5
3,TGAACACACGAGCACACACACACATCTATATTTATA [CACACA_site6607],11.1
4,TTTGGCTAGTTAGGCCGTACATGTAAATAATATATA [XGTACX_site1138],9.47
5,TTTTTTTGCATTTCATGTACATATATTGAGCTTAAA [XGTACX_site8485],9.6
6,ATAAAAATGGTGTTAACACACACATATATATATATA [CACACA_site8089],9.83
7,AATAAAATAAAATACACACATACATACATACAAATG [CACACA_site2438],11.2
8,TGCAAGGAAAAACACACACACACATAAATGTATATA [CACACA_site751],10.4
9,ATTCAATAAACGTATTGTACAAAAGAACGATATATT [XGTACX_site2533],9.78
10,AAATAAAATACATATAAACACACATATAAACCAACA [CACACA_site8789],10.2
11,TCACAAATGTATTATACACACAAGTTTTCTTTAATA [CACACA_site4107],9.71
12,CAAACATATTAATGTACACACACCCACCCACAAACA [CACACA_site2752],10.4
13,AATAATAGAAGCACCCACCCACCACCACCCACACAT [CACACA_negctrl_site1033],10.9
14,TATAAATAAAGACACACACACATATAAATAAATATA [CACACA_site7155],10.5
15,TATATATATATAATTACACACAATGTTCTATATATA [CACACA_site3235],9.8
16,TACGTAAAAATAATACGTACATATATTTATAGAAAA [XGTACX_site4959],9.71
17,TTGTGATTATATAATCGTACATAATTTTAATCACAC [XGTACX_site398],9.58
18,TAATTTTTATTCAGTTCACACACGCTTTAATATTAT [CACACA_site9147],9.94
19,GAATATAAACATATTACACACATCTATCTGTACATT [CACACA_site5114],9.97
20,GATATATTTTATATATGTACATACAAGGGTAAATAT [XGTACX_site1202],9.68
21,ATGTTAAACAAATCTATACACACGTATATGACAAAA [CACACA_site1783],9.71
